# Measured values taken from PubChem BioAssay (NCATS).
# Inconclusive results are not listed. A number with no mark means an inactive call. Active and inactive are the calls of the source. The call rests on the fitted dose curve; in most records, active means well fitted curve in the direction sought with a large enough effect; inconclusive means small, poorly fitted or top-dose-only effect, or another doubt; inactive means no such curve, though single readings can be large; an effect the other way counts as inactive or inconclusive.
# Molecular target: Aldehyde dehydrogenase, mitochondrial (Homo sapiens) (UniProt P05091)
# Assay: qHTS for Inhibitors of the Aldehyde Dehydrogenase Family (ALDH2) Primary screen (AID 2061308);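 further: plate controls were vehicle for no effect and reference inhibitor for full effect; nearly all actives have a fitted effect of over 55% in size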
# Conditions: ALDH2 enzyme inhibition qHTS, 1536-well; series mostly up to 56 µM; activity change, negative = inhibition: at the top concentration
row,Compound,"activity change, negative = inhibition"
1,CC(=O)OC[C@]12[C@@H](OC(=O)c3ccoc3)C[C@@H]3[C@@H](OC(C)=O)[C@]1(OC3(C)C)[C@@](C)(O)C[C@H](OC(=O)c1ccoc1)[C@@H]2OC(=O)c1ccoc1,6.81% [at 16.9 µM]
2,O=C(Nc1ccccc1C(=O)Nc1ccc(CCO)cc1)c1ccc([N+](=O)[O-])cc1,7.88%
3,CC1(C)C2CCC1(C)C(OC(=O)C(O)(CC(=O)O)CC(=O)O)C2 (configuration not stated),-11.6%
4,CNC(C)C(=O)NC(C(=O)N1CCCC1C(=O)Nc1cccc2ncccc12)C(C)C (configuration not stated),-7.17%

# Molecular target: Retinal dehydrogenase 2 (Homo sapiens) (UniProt O94788)
# Assay: qHTS for Inhibitors of the Aldehyde Dehydrogenase Family (ALDH1A2) Confirmation screens (AID 2061314); further: nearly all actives have a fitted effect of over 65% in size; further: potency means the concentration at half of the fitted maximal effect; on activity, negative = inhibition: on the % scale 0 is the no-effect control and ±100 the full control effect
# Conditions: ALDH1A2 enzyme inhibition qHTS confirmation; series mostly up to 45.9 µM; activity, negative = inhibition: at the top concentration
Compound,"activity, negative = inhibition",Potency,outcome
Cc1ccc(CNc2ncnc3ccc(-c4ccc(CO)o4)cc23)o1,-22%,–,–
O=C1NC(=O)C(c2cnc3ccccn23)=C1c1cn2c3c(cccc13)CN(C(=O)N1CCOCC1)CC2,-22%,–,–
N#Cc1c(O)c2c(-c3ccc(-c4ccccc4O)cc3)csc2[nH]c1=O,–,12.7 µM (active),–
CC1(C)CC[C@]2(C(=O)O[C@@H]3O[C@H](CO)[C@@H](O)[C@H](O)[C@H]3O)CC[C@]3(C)C(=CCC4[C@@]5(C)C[C@@H](O)[C@H](O)[C@@](C)(CO)C5CC[C@]43C)C2[C@@H]1O (some centres not stated),–,–,inactive [at 16.7 µM]
COC(=O)Cc1cc2c(c([N+](=O)[O-])c1)N(C(=O)CC[C@H](N)C(=O)O)CC2,–,–,inactive
COC(=O)c1ccc(OC(CO)C(O)c2ccc(O)c(OC)c2)c(OC)c1 (configuration not stated),–,–,inactive [at 25.6 µM]
C=C1C(=O)O[C@@H]2[C@H]1CC(=O)[C@H](C)[C@@](O)(C(=O)/C=C/C)[C@H]2OC(=O)C(C)CC (some centres not stated),–,4.4 µM (active),–
COc1cc(O)cc2c1C(=O)OC(C)CCCCCCC2 (configuration not stated),-18.7%,–,–
CC1(C)C2CCC1(C)C(OC(=O)C(O)(CC(=O)O)CC(=O)O)C2 (configuration not stated),-17.8% [at 25.6 µM],–,–

# Molecular target: Retinaldehyde dehydrogenase 3 (Homo sapiens) (UniProt P47895)
# Assay: qHTS for Inhibitors of the Aldehyde Dehydrogenase Family (ALDH1A3) Primary screen (AID 2061315);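 further: plate controls were DMSO vehicle for no effect and reference inhibitor for full effect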
# Conditions: ALDH inhibition qHTS; series mostly up to 56 µM; activity change, negative = inhibition: at the top concentration
Compound,"activity change, negative = inhibition",Potency
COC(=O)C1=C2Nc3ccccc3C23CCN2CCCC(C(C)O)(C1)C23 (configuration not stated),-17.3%,–
Cc1ccc(CNc2ncnc3ccc(-c4ccc(CO)o4)cc23)o1,–,inactive
CC1(C)CC[C@]2(C(=O)O)CC[C@]3(C)C(=CCC4[C@@]5(C)CCC(O[C@@H]6OC[C@H](O)[C@H](O)[C@H]6O[C@@H]6O[C@H](CO)[C@@H](O)[C@H](O)[C@H]6O)[C@@](C)(CO)C5CC[C@]43C)[C@@H]2C1 (some centres not stated),12.7% [at 16.9 µM],–
C[C@@H]1C[C@H]2O[C@@]3(O[C@@H]2C(C)(C)O)C(O)[C@@]2(C)C4CCC5C(C)(C)[C@@H](O[C@H]6OC[C@H](O)[C@@H](O)[C@@H]6O)CC[C@@]56C[C@@]46CC[C@]2(C)C13 (some centres not stated),12.6% [at 16.9 µM],–
H-DPPDPDRFYGMM-NH2,6.16% [at 16.9 µM],–
C/C(=C/CCC(CO)C1CCC2(C)C3CCC4C(C)(C)C(OC5OC(CO)C(O)C(O)C5O)CC(O)C45CC35CCC12C)COC1OC(CO)C(O)C(O)C1O (configuration not stated),18.1% [at 16.9 µM],–
C=C(C)C(=O)OC1CC(CO)CCC/C(CO)=C/C2OC(=O)C(=C)C21 (configuration not stated),2.87%,–
COC(=O)[C@H]1[C@H]2C[C@@H]3c4[nH]c5cc(OC)ccc5c4CCN3C[C@H]2C[C@@H](OC(=O)/C=C/c2cc(OC)c(OC)c(OC)c2)[C@@H]1OC,-2.51% [at 16.9 µM],–
CC(=O)O[C@H]1[C@H](C)[C@@H](O)[C@H]2[C@@H]1C=C(C(=O)O)[C@H]1C[C@@H]3[C@H]([C@H]21)[C@H]1C(=O)O[C@@H]2CC[C@@]3(C)O[C@]1(O)[C@@H]2C,5.4% [at 28 µM],–
Cn1nccc1-c1ccccc1Oc1ccc(S(=O)(=O)Nc2nccs2)cc1C#N,12%,–
N#Cc1c(O)c2c(-c3ccc(-c4ccccc4O)cc3)csc2[nH]c1=O,-13%,–
O=C(/C=C/c1ccc(O)cc1)OC[C@H]1O[C@@H](O/C(=C\c2ccccc2)C(=O)O)[C@H](O)[C@@H](O)[C@@H]1O,6.08% [at 28 µM],–
CC1(C)C(=O)N2c3ccccc3C(O)(CC(C(=O)O)n3cnc4ccccc4c3=O)C2N1O (configuration not stated),-4.94% [at 28 µM],–
CC1(C)CC[C@]2(C(=O)O[C@@H]3O[C@H](CO)[C@@H](O)[C@H](O)[C@H]3O)CC[C@]3(C)C(=CCC4[C@@]5(C)C[C@@H](O)[C@H](O)[C@@](C)(CO)C5CC[C@]43C)C2[C@@H]1O (some centres not stated),14.5% [at 16.9 µM],–
CC(C)c1ccc2c(c1)C(=O)CC1C(C)(C(=O)O)CCCC21C (configuration not stated),-16.2%,–
Cc1cc(C)c(NC(=O)N(Cc2ccc3c(c2)Cc2ccccc2-3)C2CCCCCC2)c(C)c1,-19%,–
COC(=O)c1[nH]c(=O)c2ccccc2c1-c1ccc[nH]1,-19.4%,–
CCc1cc(CN2CC(C(=O)O)C2)sc1-c1noc(-c2ccc(Oc3ccccc3)cc2)n1,2.83% [at 28 µM],–
COC(=O)Cc1cc2c(c([N+](=O)[O-])c1)N(C(=O)CC[C@H](N)C(=O)O)CC2,-24.3%,–
